The entries come from a sample that favours hits as a whole.
FECH inh: blocks human mitochondrial ferrochelatase activity; P22830; purified FECH, Ni-mesoporphyrin absorbance 550 nm; calls only at 10 µM (by protocol); 20,000 tested, 3.3% active;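 active means enzyme reaction rate more than 3 SD below the solvent-only control wells on the same plate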;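 further: lower slope than DMSO wells means FECH inhibition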
Target sequence (P22830 whole entry, looked up): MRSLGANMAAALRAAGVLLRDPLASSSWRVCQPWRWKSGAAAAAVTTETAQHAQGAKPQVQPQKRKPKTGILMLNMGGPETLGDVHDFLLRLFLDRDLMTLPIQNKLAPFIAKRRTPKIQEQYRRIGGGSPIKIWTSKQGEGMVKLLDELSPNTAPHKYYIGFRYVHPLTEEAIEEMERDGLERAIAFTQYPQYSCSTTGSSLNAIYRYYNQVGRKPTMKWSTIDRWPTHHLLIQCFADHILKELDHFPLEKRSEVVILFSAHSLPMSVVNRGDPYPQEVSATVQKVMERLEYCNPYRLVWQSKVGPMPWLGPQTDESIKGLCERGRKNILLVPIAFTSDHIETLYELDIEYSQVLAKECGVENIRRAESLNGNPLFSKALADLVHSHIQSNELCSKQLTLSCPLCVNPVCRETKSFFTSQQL
Active calls of the source: *; i = inactive; + = active, no number.

SMILES | FECH inh
CCc1c(C)nc2ncnn2c1Sc1ccc(NC(=O)c2c(OC)cccc2OC)cc1 | i
O=c1c(-c2ccc3c(c2)CCCC3)c(N2CCCc3ccccc32)c1=O | i
Cc1cc2nc(CSc3nnc4c(n3)[nH]c3ccccc34)cc(=O)n2o1 | +
COc1ccc(Cl)cc1NC(=O)NCCn1c(-c2ccncc2)nc2cccnc21 | i
O=c1cc(CN2CCCC2)nc2nc(NCc3ccc(F)cc3)[nH]n12 | i
COCC(C)NC(=O)CN1c2ccc(F)cc2-c2ccccc2S1(=O)=O (stereo not given) | i
Cc1ccc(Cc2nc3nc4c(c(=O)n3[nH]2)CCCC4)cc1 | i
CCOc1ccc(Nc2nc(N3CCOCC3)nc3c2cnn3-c2ccccc2)cc1 | i
CCOc1ccccc1NCc1cc(=O)n2[nH]c(-c3ccc(C(C)(C)C)cc3)nc2n1 | i
COc1ccc(CNC(=O)C2CCCN2c2nnc(N3CCCC3=O)s2)c(OC)c1 (stereo not given) | +
O=C(NC1CCCCNC1=O)c1nc[nH]c1C(=O)NCc1ccccn1 (stereo not given) | i
Cc1ccc(CN2CCCN(CC(=O)Nc3ccccc3Cl)S2(=O)=O)cc1 | i
Cc1cc(C)n(-c2cc(Nc3cccc(C(F)(F)F)c3)ncn2)n1 | i
Cc1c(Cl)cccc1NCc1nc2nc3c(c(=O)n2[nH]1)CCC3 | +
CCc1cccc(NC(=O)CN2CCN(Cc3ccccc3C)S2(=O)=O)c1 | i
Cc1ccc(CNC(=O)c2[nH]cnc2C(=O)NC2CCCCC2)o1 | i
Cc1ccc(N2C(=O)CCS2(=O)=O)cc1S(=O)(=O)N1CCN(c2ccccn2)CC1 | i
CCc1ccc2c(c1)-c1ccccc1S(=O)(=O)N2CC(=O)NCc1cccnc1 | +
CC(C)CNC(=O)C(=O)N1CCCn2cncc2C1 | i
FCCCN1CCc2onc(-c3ccc(-c4ccccc4)cc3)c2C1 | i
CCN1C(SCC(=O)Nc2cccc(C)c2C)=NS(=O)(=O)c2ccccc21 | +
COc1cc(-c2ccc(N3CCOCC3)cc2)cc(OC)c1OC | i
CCc1c(C)nc2ncnn2c1Sc1ccc(NC(=O)c2cc(OC)c(OC)c(OC)c2)cc1 | i
Cc1ccc(C(=O)Nc2nc3n(n2)C(c2ccc(F)cc2)C=C(c2ccc(C)cc2)N3)cc1 (stereo not given) | i
Cc1cccc(C(=O)Nc2nc3n(n2)C(c2c(F)cccc2Cl)C=C(c2ccc(Cl)cc2)N3)c1 (stereo not given) | +
SMILES | FECH inh
Cc1ccc(C2=CC(c3ccc(Cl)cc3)n3nc(NC(=O)CC(C)C)nc3N2)cc1 (stereo not given) | +
O=C(NCC1(O)CCNC1)c1ccc(-c2cccc(F)c2)nc1 (stereo not given) | i
CC(C)CCNC(=O)c1nc[nH]c1C(=O)NCc1ccccc1 | i
CCCn1c(CNS(=O)(=O)c2cccc([N+](=O)[O-])c2)nc2cccnc21 | i
CN(C)Cc1ccc(C(=O)N2CCNCC2C(=O)N2CCCC2)o1 (stereo not given) | i
COCCCNC(=O)c1ccc(CN2C(=O)CCn3nc(-c4ccc(OC)cc4)cc32)cc1 | i
CCc1cc(Sc2ccc(NS(=O)(=O)c3cc(OC)ccc3OC)cc2)n2ncnc2n1 | i
COc1cc2c(cc1C(=O)N1CC(c3ccncc3)C1)CCC2 | i
Cc1ccc(-c2nc(C)cc(OCC(=O)Nc3ccc(C)c(F)c3)n2)cc1 | +
O=C(O)CCCC(=O)Nc1nc2n(n1)C(c1ccc(Cl)cc1)C=C(c1ccc(Cl)cc1)N2 (stereo not given) | i
COc1ccc(NC(=O)CSc2cc(N3CCCCC3)ncn2)cc1OC | i
Cc1ccc(C2=CC(c3ccc(Cl)cc3)n3nc(NC(=O)c4ccc(F)cc4)nc3N2)cc1 (stereo not given) | +
Cc1cc(C)cc(NC(=O)CN2CCN(Cc3ccc(F)cc3Cl)S2(=O)=O)c1 | i
CCc1ccc(NS(=O)(=O)c2ccc3c(c2)C(=O)NC3)cc1 | i
CCCc1cc(C(=O)N2C[C@@H](N)C[C@H]2C(=O)NC(C)C)ccn1 | i
CCCN(C)Cc1c(C(=O)N2CCN(C3CCCCC3)CC2)nc2ccccn12 | i
Cc1ccc(-c2nc3cccnc3n2CCNS(=O)(=O)Cc2ccccc2)cc1 | +
COc1ccc(CN(Cc2cccc(F)c2)C(=O)c2ccc3cccnc3n2)cc1 | i
Cc1cccc(OCC(=O)Nc2ccc(C)c(OCc3cc(=O)n4cccc(C)c4n3)c2)c1 | +
CCc1ncc(C(=O)N2CCC(O)(c3ccc4nc(C)ccc4c3)CC2)cn1 | i
O=C(CN1CCCN(Cc2cccc(F)c2)S1(=O)=O)Nc1ccc(F)cc1 | i
O=C(N[C@@H]1c2ccccc2C2(CCNCC2)[C@H]1O)c1cccc(-n2cccn2)c1 | i
O=C(NC1CC1)C1CCN(c2ccc(-c3cccs3)nn2)CC1 | i
CCCc1c(C)nc2ncnn2c1Sc1ccccc1NC(=O)c1ccc(C)cc1 | i
COc1ccc(Cn2c(CNC(=O)c3cc(OC)c(OC)c(OC)c3)nc3cccnc32)cc1 | i
SMILES | FECH inh
CCN(Cc1cc(Cl)ccc1OC)C(=O)c1cccnc1NC | i
CCCN(CCC)c1nc(Nc2ccc(Cl)cc2)c2cnn(-c3ccccc3)c2n1 | i
O=c1cc(CNc2ccccc2Cl)nc2nc(NCc3ccc(F)cc3)[nH]n12 | i
Cc1cncc(NC(=O)c2ccc(CN(C)Cc3snnc3C)cc2)c1 | i
O=C(NCC1CCCCO1)c1cc(COc2c(F)cccc2F)on1 (stereo not given) | i
CN1CCC2(CC1)CN(C(=O)CNC(N)=O)CCCN2C | i
CCc1c(C)nc2ncnn2c1Sc1ccccc1NC(=O)Cc1ccc(OC)cc1 | +
CCOC(=O)c1cc2ccsc2n1CC(=O)N(CC)c1cccc(C)c1 | i
COc1ccc(-c2cc3n(n2)CCC(=O)N3Cc2ccc(C(=O)Nc3ccc(F)cc3F)cc2)cc1 | i
COc1ccccc1CNc1nc2nc(CNc3ccccc3OC)cc(=O)n2[nH]1 | i
Cc1cc(C)n2nc(CN(C(=O)Cc3ccccc3)c3ccc(F)cc3)nc2n1 | i
CCc1c(C)nc2ncnn2c1Sc1ccc(NS(=O)(=O)c2ccccc2)cc1 | i
Fc1ccc(Nc2nc(NCCc3ccccc3)nc3c2cnn3-c2ccccc2)cc1 | i
COC(=O)C1=CC(=O)Nc2ccccc2N1 | i
Cc1ccc(S(=O)(=O)Nc2cnc(N(CC(C)C)CC(C)C)c(C(=O)O)c2)cc1 | i
CC(NC(=O)c1cn(-c2ccccc2)nn1)c1cnccn1 (stereo not given) | i
Cc1ncc(-c2c(-c3ccccc3)ncn2CCc2cccs2)[nH]1 | +
CCN1CC(n2cnc(-c3ccccc3)c2-c2cnn3cccnc23)CC1=O (stereo not given) | i
COCCNc1nc(Nc2ccc(OC)cc2)c2cnn(-c3ccccc3)c2n1 | i
Cc1ccc(C2=CC(c3ccccc3Cl)n3nc(NC(=O)c4ccccc4)nc3N2)cc1 (stereo not given) | i
CCCc1c(C)nc2ncnn2c1Sc1ccc(NC(=O)c2cc(OC)cc(OC)c2)cc1 | +
CNC(=O)c1ccc(CN2CCCC(CCc3ccc(F)cc3F)C2)o1 (stereo not given) | i
COc1cccc(Cn2c(CNC(=O)c3cccc(OC)c3)nc3cccnc32)c1 | i
Cc1ccc(NC(=O)CN2CCN(Cc3ccc(F)cc3Cl)S2(=O)=O)cc1 | +
CCc1ccccc1NC(=O)NCCn1c(-c2ccncc2)nc2cccnc21 | i
CN1[C@@H](c2ccc(Cl)cc2)[C@@H](C(=O)NC2CCC(O)CC2)C[C@@]1(C)C(=O)O (stereo not given in full) | i
CCCc1c(C)nc2ncnn2c1Sc1ccc(NS(=O)(=O)c2cc(OC)ccc2OC)cc1 | i
CCOc1ccc(Nc2nc(N(CC)CC)nc3c2cnn3-c2ccccc2)cc1 | i
